Data on 40 compounds can be found in PubChem BioAssay (Tox21).

“And” between values parts separate entries of the source, which are not always exact repeats. Equal values may be shown once. Results filed as inconclusive are left out. Entries that show only a call come without a potency. The source made the active and inactive calls. Calls come from the whole dose curve; as a rule, active = well fitted activation curve with a large enough effect in the repeat runs; inconclusive = weak or mixed curves; inactive = no such curve, though single readings can be large or run the other way.
Potency is the fitted concentration of half-maximal effect.

A short description of this experiment: qHTS assay for small molecules that induce genotoxicity in human embryonic kidney cells expressing luciferase-tagged ATAD5 (AID 651632). Note: nearly all actives have a fitted effect of over 15% in size. To be noted: HEK293T ATAD5-luciferase induction, 16 h; series mostly up to 83.3 µM. An excerpt: U.S. Tox21 Program National Center for Advancing Translational Sciences [NCATS] NIH Chemical Genomics Center [NCGC] U.S. Environmental Protection Agency [EPA] National Institutes of Environmental Health Sciences [NIEHS] National Toxicology Program [NTP] U.S. Food and Drug Administration [FDA] Tox21 Assay Overview: As cancer cells divide rapidly and during every cell division they need to duplicate their genome by DNA replication. The failure to do so results in the cancer cell death. Based on this concept, many chemotherapeutic agents were developed but have limitations such as low efficacy and severe side effects etc. A new cell based assay was developed to find the compounds that effectively block DNA replication either by directly damaging DNA or by inhibiting other cellular mechanisms. Enhanced Level of Genome Instability Gene 1 (ELG1; human ATAD5) protein levels increase in response to various types of DNA damage. Using a luciferase reporter-gene tagged with ATAD5, a cell-based assay [developed by Kyungjae Myung, NHGRI, NIH] was used to measure the induction of ATAD5 in human embryonic kidney cells (HEK293T). So, increase in luciferase activity can be used to identify the compounds that cause genetic stress.
Tox21 Assay Protocol Summary: For genotoxicity screening, 2,000 cells in 5 uL/well were dispensed into white, solid-bottom 1536-well plates using a Multidrop Combi (Thermo Scientific) dispenser. Following transfer of 23 nL compound or DMSO vehicle by a pin tool, the plates were incubated 16 hr at 37C and 5% CO2. 5 ul Amplite (AAT Bioquest, Inc.) was then added to each plate and following 30 min incubation at room temperature, luciferase activity was quantified on a ViewLux CCD-based plate reader.
Consider `Cc1ccc(O)cc1`, for which the Potency result is “inactive”.
For `CCCN(CCC)S(=O)(=O)c1ccc(C(=O)O)cc1`, the Potency result is “inactive”.
The same measure for `CC(=O)Nc1nnc(S(N)(=O)=O)s1`: “inactive”; for `O=c1cc[nH]c(=S)[nH]1`: “inactive”.
Consider `O=C(O)c1cccc([N+](=O)[O-])c1`, for which the Potency result is “inactive”.
On to `CCCCCCCCCCCCCCCC(=O)O`, for which the Potency result is “inactive”.
Regarding `O=C1CN(/N=C/c2ccc([N+](=O)[O-])o2)C(=O)N1`, the Potency entry was “inactive”.
As for `O=S(=O)(O)c1ccc2cc(O)ccc2c1`, the Potency entry is “inactive”.
Then `CC(C)[C@@H]1CC[C@@H](C)C[C@H]1O`, with “inactive”; and `O=C(O)c1[nH]n(-c2ccc(S(=O)(=O)O)cc2)c(=O)c1N=Nc1ccc(S(=O)(=O)O)cc1`, with “inactive”.
`CC(C)(Oc1ccc(C2CC2(Cl)Cl)cc1)C(=O)O` (stereo not given): the Potency entry was “inactive”.
In the case of `Cc1cc(=O)[nH]c(=S)[nH]1`, the Potency entry was “inactive”.
Turning to `Nc1ccc(O)c(C(=O)O)c1`, the Potency result is “inactive”.
For the compound `C1N2CN3CN1CN(C2)C3`, the Potency result was “inactive”.
Take `OC(Cn1cncn1)(Cn1cncn1)c1ccc(F)cc1F`: the Potency entry is “inactive”.
Regarding `Cc1ccc(C)c(OCCCC(C)(C)C(=O)O)c1`, the Potency entry is “inactive”.
`Nc1ccc(C(=O)O)cc1`: the Potency entry was “inactive”.
As to `NNC(=O)c1ccncc1`, the Potency result was “inactive”.
`CCCCC1C(=O)N(c2ccccc2)N(c2ccccc2)C1=O`: the Potency result is “inactive”.
Then `O=C(O)c1cc(N=Nc2ccc(S(=O)(=O)Nc3ccccn3)cc2)ccc1O`, with “inactive”; and `CC1(C)[C@@H]2CC[C@@]1(C)C(=O)C2`, with “inactive”.
Then `Cc1ccccc1C(OCCN(C)C)c1ccccc1` (stereo not given), with “inactive”; and `NC(=O)c1ccccc1O`, with “inactive”; and `CCCC(CCC)C(=O)O`, with “inactive”.
As to `CCCCOC(=O)CC(CC(=O)OCCCC)(OC(C)=O)C(=O)OCCCC`, the Potency entry is “inactive”.
On to `c1ccc2[nH]ccc2c1`, for which the Potency result was “inactive”.
The same measure for `CC(=O)NS(=O)(=O)c1ccc(N)cc1`: “inactive”.
The same measure for `CCCNC(=O)NS(=O)(=O)c1ccc(Cl)cc1`: “inactive”.
`COc1ccc2[nH]cc(CCNC(C)=O)c2c1`: the Potency entry was “inactive”.
Consider `N=C(N)c1ccc(OCCCCCOc2ccc(C(=N)N)cc2)cc1`, for which the Potency result was “inactive”.
On to `Cn1cc[nH]c1=S`, for which the Potency result was “inactive”.
Then `Oc1ccc(/C=C/c2cc(O)cc(O)c2)cc1`, with 2.54 µM (active) and 2.46 µM (active) and 3.06 µM (active); and `NC(N)=NC(=O)c1nc(Cl)c(N)nc1N`, with “inactive”; and `O=C(O)CCCCCCCC(=O)O`, with “inactive”.
`CCCCC(CC)COC(=O)/C=C/c1ccc(OC)cc1` (stereo not given): the Potency entry is “inactive”.
As to `NS(=O)(=O)c1cc(C(=O)O)c(NCc2ccco2)cc1Cl`, the Potency entry was “inactive”.
On to `Cc1noc(NS(=O)(=O)c2ccc(N)cc2)c1C`, for which the Potency entry was “inactive”.
For `CCOc1ccc(NC(=O)CC(C)O)cc1` (stereo not given), the Potency result is “inactive”.
In the case of `NC(=O)NC1NC(=O)NC1=O` (stereo not given), the Potency entry was “inactive”.
For `CCCC(O)C(CC)CO` (stereo not given), the Potency result was “inactive”.
